Drawing on ChEMBL document CHEMBL3988442, “University of Dundee, Small-Polar-MMV Screening Library” (2021), this text covers PXC50 and Percent Effect for 4 molecules.

Structures are written as SMILES. For part of these data: Results with a measured potency or affinity are listed apart.

In assay [1] the target is T1, Methionyl-tRNA synthetase, putative (Leishmania donovani (strain BPK282A1)) (UniProt E9BF75).
T1 sequence (whole entry): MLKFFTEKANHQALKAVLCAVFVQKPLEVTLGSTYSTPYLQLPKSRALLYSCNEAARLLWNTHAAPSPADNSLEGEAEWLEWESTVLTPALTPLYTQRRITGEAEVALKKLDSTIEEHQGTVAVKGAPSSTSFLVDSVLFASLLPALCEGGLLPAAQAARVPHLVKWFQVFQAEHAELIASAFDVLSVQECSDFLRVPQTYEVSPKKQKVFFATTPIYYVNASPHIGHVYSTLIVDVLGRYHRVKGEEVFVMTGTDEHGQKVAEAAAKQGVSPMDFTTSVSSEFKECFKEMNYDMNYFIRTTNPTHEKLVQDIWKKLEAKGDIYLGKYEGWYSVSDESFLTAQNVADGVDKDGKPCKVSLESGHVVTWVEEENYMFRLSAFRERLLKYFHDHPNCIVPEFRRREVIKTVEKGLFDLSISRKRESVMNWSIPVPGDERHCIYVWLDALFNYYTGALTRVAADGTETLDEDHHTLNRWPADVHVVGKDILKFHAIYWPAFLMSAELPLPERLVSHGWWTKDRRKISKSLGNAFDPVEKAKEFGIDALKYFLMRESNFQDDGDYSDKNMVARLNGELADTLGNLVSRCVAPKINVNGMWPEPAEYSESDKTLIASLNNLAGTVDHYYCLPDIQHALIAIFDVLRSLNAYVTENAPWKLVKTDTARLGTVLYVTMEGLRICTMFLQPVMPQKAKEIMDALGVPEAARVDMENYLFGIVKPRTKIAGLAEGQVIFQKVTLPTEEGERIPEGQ
Nature of the assay: Leishmania donovani Methionine tRNA synthetase (LdMetRS):v7. Dose response assay. It is filed as functional. Also noted: conc 80 nM, time 150 minutes.

The target in assay [2] is Protein translocase subunit SecA (Escherichia coli (strain K12)) (UniProt P10408). Nature of the assay: Assay to Identify E. coli SecA ATPase Inhibitors. Further details: scale not given: direction of the effect not stated beside the values. It is filed as functional. The settings on record: 30 µM.
Chain of Protein translocase subunit SecA (Escherichia coli (strain K12)) (P10408 whole entry): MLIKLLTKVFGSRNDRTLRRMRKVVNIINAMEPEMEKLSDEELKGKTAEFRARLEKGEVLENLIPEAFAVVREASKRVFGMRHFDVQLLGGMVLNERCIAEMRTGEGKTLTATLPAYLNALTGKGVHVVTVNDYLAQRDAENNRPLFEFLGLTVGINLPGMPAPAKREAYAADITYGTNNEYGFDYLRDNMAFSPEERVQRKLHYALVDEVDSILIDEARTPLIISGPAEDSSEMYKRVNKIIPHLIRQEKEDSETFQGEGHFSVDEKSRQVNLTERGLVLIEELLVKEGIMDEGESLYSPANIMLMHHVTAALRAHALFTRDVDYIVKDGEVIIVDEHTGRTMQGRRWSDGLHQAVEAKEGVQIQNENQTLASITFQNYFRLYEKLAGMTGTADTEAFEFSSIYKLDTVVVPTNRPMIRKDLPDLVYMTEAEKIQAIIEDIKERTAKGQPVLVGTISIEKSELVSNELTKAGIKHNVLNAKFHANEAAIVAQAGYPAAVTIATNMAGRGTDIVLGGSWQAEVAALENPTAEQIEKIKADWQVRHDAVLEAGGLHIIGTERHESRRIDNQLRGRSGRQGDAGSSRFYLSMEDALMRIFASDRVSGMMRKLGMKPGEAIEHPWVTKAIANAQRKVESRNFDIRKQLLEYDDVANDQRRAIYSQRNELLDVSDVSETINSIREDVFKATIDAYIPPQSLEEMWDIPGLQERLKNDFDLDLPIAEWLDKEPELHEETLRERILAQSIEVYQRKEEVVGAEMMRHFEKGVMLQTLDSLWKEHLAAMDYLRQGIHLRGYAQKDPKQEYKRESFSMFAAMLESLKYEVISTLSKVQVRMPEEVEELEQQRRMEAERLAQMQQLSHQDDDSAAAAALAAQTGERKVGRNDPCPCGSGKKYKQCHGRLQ
The target of assay [3] is T2, Ubiquitin-activating enzyme e1, putative (Leishmania donovani (strain BPK282A1)) (UniProt E9BSI1).
T2 sequence (whole entry): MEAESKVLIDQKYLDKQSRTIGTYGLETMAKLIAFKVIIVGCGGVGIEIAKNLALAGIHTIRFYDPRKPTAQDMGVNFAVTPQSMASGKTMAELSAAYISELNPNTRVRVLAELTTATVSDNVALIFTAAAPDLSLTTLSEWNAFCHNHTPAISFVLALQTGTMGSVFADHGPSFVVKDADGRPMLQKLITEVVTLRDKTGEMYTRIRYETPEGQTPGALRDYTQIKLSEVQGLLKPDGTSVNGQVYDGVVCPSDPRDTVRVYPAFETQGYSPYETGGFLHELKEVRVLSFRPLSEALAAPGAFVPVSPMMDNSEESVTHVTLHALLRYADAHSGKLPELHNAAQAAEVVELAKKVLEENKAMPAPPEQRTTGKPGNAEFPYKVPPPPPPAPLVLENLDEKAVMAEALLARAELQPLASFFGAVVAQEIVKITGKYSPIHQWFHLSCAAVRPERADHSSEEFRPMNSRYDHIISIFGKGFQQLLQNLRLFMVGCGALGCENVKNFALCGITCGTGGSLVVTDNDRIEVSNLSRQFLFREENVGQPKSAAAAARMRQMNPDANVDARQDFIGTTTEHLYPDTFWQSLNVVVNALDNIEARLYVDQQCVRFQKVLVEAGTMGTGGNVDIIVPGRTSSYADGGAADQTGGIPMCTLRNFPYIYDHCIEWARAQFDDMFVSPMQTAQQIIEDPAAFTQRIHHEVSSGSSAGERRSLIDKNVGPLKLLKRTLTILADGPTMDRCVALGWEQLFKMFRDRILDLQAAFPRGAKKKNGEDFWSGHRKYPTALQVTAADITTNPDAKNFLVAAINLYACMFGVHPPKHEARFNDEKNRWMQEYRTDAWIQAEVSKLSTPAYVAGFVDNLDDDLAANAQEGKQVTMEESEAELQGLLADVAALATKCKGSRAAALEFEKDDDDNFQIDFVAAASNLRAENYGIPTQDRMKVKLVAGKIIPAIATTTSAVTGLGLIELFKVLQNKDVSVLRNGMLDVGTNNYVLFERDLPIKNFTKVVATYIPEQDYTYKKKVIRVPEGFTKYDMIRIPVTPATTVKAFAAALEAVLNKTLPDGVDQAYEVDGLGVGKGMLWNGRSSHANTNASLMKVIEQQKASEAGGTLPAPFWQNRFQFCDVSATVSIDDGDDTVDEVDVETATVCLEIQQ
In words: Leishmania donovani Ubiquitin Activating Enzyme (LdE1). Type of assay: functional. Further details: scale not given: direction of the effect not stated beside the values. The settings on record: 30 µM.

Assay [4] addresses AMP-activated protein kinase, AMPK (Homo sapiens) (UniProt P54646+O43741+P54619+Q9UGJ0+Q9Y478+Q13131+Q9UGI9). Nature of the assay: AMP-dependent Kinase enzyme assay. An in vitro enzyme assay that detects ADP turnover that is directly proportional to AMPK activity. This uses naive AMPK that is activated during the assay with MK-8722. It is filed as functional. The settings on record: 30 µM. Also noted: scale not given: direction of the effect not stated beside the values.

Assay [5] deals with Sialic acid-binding Ig-like lectin 9 (Homo sapiens) (UniProt Q9Y336). Nature of the assay: Hs-Siglec9 ALPHAscreen SOP 20170721. The settings on record: 10 µM. Also noted: scale not given: direction of the effect not stated beside the values.
Chain of Sialic acid-binding Ig-like lectin 9 (Homo sapiens) (Q9Y336 whole entry): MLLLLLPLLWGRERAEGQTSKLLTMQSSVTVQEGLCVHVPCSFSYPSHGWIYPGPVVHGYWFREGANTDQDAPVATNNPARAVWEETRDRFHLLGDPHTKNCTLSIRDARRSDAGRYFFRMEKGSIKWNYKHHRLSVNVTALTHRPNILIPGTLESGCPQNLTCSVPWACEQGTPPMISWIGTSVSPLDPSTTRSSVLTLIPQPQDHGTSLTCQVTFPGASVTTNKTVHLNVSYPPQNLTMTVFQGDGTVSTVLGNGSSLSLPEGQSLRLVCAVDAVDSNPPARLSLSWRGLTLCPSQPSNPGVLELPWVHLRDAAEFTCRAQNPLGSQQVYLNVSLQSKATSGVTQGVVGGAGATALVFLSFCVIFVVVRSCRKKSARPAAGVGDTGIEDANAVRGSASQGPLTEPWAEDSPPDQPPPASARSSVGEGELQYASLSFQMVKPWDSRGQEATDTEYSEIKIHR
The subject of the next assay is Trypanosoma cruzi. In words: Trypanosoma cruzi phosphomannomutase and mannose-1-phosphate guanylyltransferase assay. It is filed as functional. Further details: scale not given: direction of the effect not stated beside the values. The settings on record: 10 µM.
Assay [6] has as its target T3, Arginase-2, mitochondrial (Homo sapiens) (UniProt P78540).
T3 sequence (whole entry): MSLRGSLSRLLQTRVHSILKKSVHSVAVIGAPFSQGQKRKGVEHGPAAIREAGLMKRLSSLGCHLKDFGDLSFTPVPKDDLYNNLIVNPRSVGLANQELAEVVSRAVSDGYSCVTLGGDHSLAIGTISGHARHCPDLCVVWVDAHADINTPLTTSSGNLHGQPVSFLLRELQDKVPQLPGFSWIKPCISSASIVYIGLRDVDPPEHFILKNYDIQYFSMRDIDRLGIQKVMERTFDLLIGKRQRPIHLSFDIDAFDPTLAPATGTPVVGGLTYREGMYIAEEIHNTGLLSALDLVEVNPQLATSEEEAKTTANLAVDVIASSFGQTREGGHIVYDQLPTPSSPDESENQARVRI
In words: in vitro enzyme assay to detect the production of urea directly proportional to the activity of Arginase II. It is filed as functional. Further details: scale not given: in the data most compounds retested in dose-response had high values.

Assay [7] has as its target T4, Proteasome subunit beta (Trypanosoma cruzi) (UniProt O96673).
T4 sequence (whole entry): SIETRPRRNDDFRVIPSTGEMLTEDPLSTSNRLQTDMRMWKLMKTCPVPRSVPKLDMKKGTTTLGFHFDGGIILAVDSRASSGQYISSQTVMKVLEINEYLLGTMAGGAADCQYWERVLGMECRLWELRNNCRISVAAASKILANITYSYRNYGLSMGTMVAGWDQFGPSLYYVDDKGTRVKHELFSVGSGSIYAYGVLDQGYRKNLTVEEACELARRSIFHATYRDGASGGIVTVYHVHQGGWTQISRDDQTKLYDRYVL
Nature of the assay: Trypanosoma cruzi proteasome chymotrypsin-like activity (TcProtChymo) assay. It is filed as functional. The settings on record: 9.37 µM. Also noted: scale not given: in the data most compounds retested in dose-response had high values.

For another assay, the species on record is Homo sapiens. Nature of the assay: To identify inhibition of the IFN signalling (Jak-Stat) pathway via expression of an eGFP reporter gene under the control of an IFN-stimulated response element (ISRE) containing MxA promoter. It is filed as functional. Also noted: scale not given: direction of the effect not stated beside the values. The settings on record: 30 µM.

Assay [8] addresses T5, Tyrosyl-tRNA synthetase, putative (Trypanosoma cruzi (strain CL Brener)) (UniProt Q4DSP6).
T5 sequence (whole entry): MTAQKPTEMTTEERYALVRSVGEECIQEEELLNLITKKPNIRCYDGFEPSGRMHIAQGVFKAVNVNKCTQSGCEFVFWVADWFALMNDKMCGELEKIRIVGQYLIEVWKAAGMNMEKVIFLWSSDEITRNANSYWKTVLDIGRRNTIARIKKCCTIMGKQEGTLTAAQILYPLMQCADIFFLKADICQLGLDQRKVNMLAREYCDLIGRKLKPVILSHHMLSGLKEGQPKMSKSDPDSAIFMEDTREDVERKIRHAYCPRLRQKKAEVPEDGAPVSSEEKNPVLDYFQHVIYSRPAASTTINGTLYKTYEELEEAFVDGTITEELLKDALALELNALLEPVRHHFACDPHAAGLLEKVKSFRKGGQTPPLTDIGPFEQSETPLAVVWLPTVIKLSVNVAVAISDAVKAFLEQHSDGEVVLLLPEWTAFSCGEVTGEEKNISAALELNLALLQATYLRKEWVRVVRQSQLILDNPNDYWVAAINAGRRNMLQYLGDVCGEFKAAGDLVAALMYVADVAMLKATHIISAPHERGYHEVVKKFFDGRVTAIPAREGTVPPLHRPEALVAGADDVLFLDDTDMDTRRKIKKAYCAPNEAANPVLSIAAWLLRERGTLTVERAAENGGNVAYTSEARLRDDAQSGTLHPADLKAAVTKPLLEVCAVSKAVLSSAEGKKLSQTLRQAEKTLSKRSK
In words: Trypanosoma cruzi tyrosyl tRNA synthetase (TcYRS) _High Tyrosine SOP. Also noted: scale not given: in the data most compounds retested in dose-response had high values. Type of assay: functional. The settings on record: 30 µM.

Assay [9] addresses T5, Tyrosyl-tRNA synthetase, putative (Trypanosoma cruzi (strain CL Brener)). Nature of the assay: Trypanosoma cruzi tyrosyl tRNA synthetase (TcYRS) SOP. Particulars: 30 µM. Type of assay: functional. Also noted: scale not given: direction of the effect not stated beside the values.
In assay [10] the target is Chromo domain-containing protein 1 (Saccharomyces cerevisiae (strain ATCC 204508 / S288c) (Baker's yeast)) (UniProt P32657). Nature of the assay: ScCHD-1 Enzyme Inhibition Assay. It is filed as functional. Also noted: scale not given: in the data most compounds retested in dose-response had high values. The settings on record: 30 µM.
Chain of Chromo domain-containing protein 1 (Saccharomyces cerevisiae (strain ATCC 204508 / S288c) (Baker's yeast)) (P32657 whole entry, the tested form may be a part): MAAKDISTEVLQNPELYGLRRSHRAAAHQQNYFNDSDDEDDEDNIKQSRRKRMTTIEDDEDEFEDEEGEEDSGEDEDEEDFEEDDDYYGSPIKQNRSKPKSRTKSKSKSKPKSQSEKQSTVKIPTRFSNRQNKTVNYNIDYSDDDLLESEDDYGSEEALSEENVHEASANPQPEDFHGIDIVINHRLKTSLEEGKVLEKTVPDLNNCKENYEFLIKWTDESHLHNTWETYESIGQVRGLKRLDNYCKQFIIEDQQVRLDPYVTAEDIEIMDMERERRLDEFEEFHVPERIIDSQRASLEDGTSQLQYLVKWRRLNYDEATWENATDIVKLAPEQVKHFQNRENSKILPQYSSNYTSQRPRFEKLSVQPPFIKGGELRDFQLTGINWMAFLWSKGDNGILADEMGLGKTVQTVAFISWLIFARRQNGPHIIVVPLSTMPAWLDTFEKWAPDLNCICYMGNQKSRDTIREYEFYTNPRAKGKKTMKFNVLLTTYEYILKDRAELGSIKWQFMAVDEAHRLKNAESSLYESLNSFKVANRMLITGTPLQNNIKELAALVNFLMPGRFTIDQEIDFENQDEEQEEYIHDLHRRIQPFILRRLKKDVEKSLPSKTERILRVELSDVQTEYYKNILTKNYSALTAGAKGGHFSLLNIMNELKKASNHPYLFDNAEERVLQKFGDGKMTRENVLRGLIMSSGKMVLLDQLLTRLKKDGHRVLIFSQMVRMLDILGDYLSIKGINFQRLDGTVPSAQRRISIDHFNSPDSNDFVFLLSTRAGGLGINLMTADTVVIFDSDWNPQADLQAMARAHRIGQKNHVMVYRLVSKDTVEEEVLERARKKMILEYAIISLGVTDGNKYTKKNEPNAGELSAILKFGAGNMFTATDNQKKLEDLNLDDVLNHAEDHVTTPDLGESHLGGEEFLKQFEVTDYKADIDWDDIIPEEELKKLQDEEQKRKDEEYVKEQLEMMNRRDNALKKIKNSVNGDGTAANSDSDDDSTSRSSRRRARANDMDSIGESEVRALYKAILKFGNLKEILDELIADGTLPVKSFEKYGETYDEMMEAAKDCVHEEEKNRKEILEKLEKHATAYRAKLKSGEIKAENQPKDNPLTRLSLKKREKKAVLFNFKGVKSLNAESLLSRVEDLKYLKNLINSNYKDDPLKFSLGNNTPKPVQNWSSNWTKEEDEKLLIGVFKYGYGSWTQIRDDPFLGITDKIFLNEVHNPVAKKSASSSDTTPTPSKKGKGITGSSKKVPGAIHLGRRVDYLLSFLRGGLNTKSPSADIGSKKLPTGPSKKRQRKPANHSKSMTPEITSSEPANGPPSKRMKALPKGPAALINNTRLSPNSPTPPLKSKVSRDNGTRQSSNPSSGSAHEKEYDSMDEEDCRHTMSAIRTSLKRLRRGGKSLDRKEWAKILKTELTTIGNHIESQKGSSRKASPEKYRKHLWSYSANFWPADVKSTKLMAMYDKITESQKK

On to `Cc1ccc(CN2CCC(F)(F)C3(CCN(c4cnccn4)C3)C2)o1` (stereo unspecified), for which the PXC50 in assay [1] (MAX_EFFECT 8.551068884) and in assay [1] (MAX_EFFECT 15.66901408) was under 4 each time. Also, the Percent Effect in assay [2] is -2.38%; in assay [3] it was 2.7%; in [4], 11.5%; in assay [5] it was 1.13%; in the assay with Trypanosoma cruzi, 0%; in assay [6] (33.3 µM), 3.33%. Moreover, the Percent Effect in assay [7] was -3.13%; in the assay listed under Homo sapiens, 0.47%; in [8], 5.94%; in assay [9], 3.66%; in assay [10] it was -2.36%.
Take `Cn1cnnc1C1CCN(c2cncc(-n3cccn3)n2)CC1`: the PXC50 in assay [1] (MAX_EFFECT 4.275534442) and in assay [1] (MAX_EFFECT 11.79577465) was under 4 in each case. The Percent Effect in assay [2] is -2.06%; in [3], 8.11%; in [4] it was -2.17%; in assay [5] it was -0.628%; with Trypanosoma cruzi, 0.781%; in assay [6] (33.3 µM) it was 2.92%. Also, the Percent Effect is 13.8% in assay [7]; -3.56% in the assay listed under Homo sapiens; 5.94% in assay [8]; 8.54% in assay [9]; -8.65% in assay [10].
Regarding `Cc1nc(C2CCCN2C(=O)CNS(C)(=O)=O)no1` (stereo unspecified), the Percent Effect is -2.65% in assay [2]; 5.33% in assay [3]; -7.92% in [4]; -1.69% in [5]; -0.876% in the assay with Trypanosoma cruzi; -12.4% in [6] (30 µM). The Percent Effect in [6] (33.3 µM) is 0%; in assay [7], 10.5%; in the assay filed under Homo sapiens it was 5.88%; in [8], 7.1%; in [9], 18.5%; in [10], -12.8%.
Consider `FC1(F)CCN(Cc2ccncc2)CC12CCN(Cc1ccccn1)C2` (stereo unspecified), for which the PXC50 in [1] (MAX_EFFECT 4.275534442) and in [1] (MAX_EFFECT 11.44366197) was under 4 each time. Further, the Percent Effect was -7.03% in assay [2]; 0% in [3]; -0.894% in [4]; 2.49% in [5]; -5.96% with Trypanosoma cruzi; 0.319% in [6] (33.3 µM). For the same molecule, the Percent Effect in [7] is 5.35%; in the assay filed under Homo sapiens it was 17.3%; in assay [8], -3.24%; in [9], -5.13%; in assay [10], -2.99%.
